{
  "source": "PubChem BioAssay (NCATS)",
  "note": "“And” between values parts separate entries of the source, which are not always exact repeats. Identical values can stand only once. Results filed as inconclusive are left out. The source made the active and inactive calls. The call rests on the fitted dose curve; in most records, active means well fitted inhibition curve with a large enough effect; inconclusive means small, poorly fitted or top-dose-only effect; inactive means flat fitted curve, though single readings scatter. Potency means the concentration at half of the fitted maximal effect.",
  "data": [
    {"molecular_target": "Ubiquitin carboxyl-terminal hydrolase 2 (Homo sapiens) (UniProt O75604)", "sequence (O75604 whole entry, looked up)": "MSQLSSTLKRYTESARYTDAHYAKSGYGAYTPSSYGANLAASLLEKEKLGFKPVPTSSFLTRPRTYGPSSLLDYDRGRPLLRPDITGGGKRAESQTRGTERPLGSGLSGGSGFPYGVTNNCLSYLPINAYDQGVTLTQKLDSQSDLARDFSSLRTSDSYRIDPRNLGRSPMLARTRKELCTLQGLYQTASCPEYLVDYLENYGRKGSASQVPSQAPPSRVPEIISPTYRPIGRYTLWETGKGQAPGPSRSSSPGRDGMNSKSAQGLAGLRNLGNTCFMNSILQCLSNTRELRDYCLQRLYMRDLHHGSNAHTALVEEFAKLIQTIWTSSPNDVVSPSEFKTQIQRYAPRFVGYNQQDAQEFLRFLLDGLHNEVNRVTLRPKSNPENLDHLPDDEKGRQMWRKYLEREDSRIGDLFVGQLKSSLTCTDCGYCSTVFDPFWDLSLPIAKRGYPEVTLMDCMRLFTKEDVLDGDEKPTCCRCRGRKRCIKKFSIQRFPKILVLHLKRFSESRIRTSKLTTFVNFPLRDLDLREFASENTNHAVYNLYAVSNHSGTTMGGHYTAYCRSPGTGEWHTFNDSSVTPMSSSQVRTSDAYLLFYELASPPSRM", "experiment": "qHTS for Inhibitors of Ubiquitin-specific Protease USP2a Using CHOP2 as the Reporter: K484 Substrate (AID 652173); further: nearly all actives have a fitted effect of over 70% in size", "conditions": "USP2 cleavage of DiUb K48 IQF substrate, fluorescence; series mostly up to 57.5 µM", "source_text": "Homeostasis of cellular proteins is maintained through a combination of synthesis and degradation. The pathway that accounts for the majority of protein degradation is the ubiquitin-proteasomal pathway. Ubiquitin (Ub) is highly conserved in all cells and the generation of a multi-Ub chain typically targets proteins for degradation by the proteasome. However, ubiquitination is highly reversible and dynamic. Deubiquitination, the reverse process, is catalyzed through the action of enzymes referred to as isopeptidases or deubiquitinating enzymes (DUBs). This group of enzymes is collectively responsible for maintaining adequate pools of free ubiquitin and regulating the ubiquitination status of cellular proteins. The class of DUBs referred to as the ubiquitin-specific proteases (USP) family functions endoproteolytically to cleave Ub chains from a wide range of protein substrates. USP2a deubiquitinates fatty acid synthase (FASN) which has recently been identified as an emerging oncology target. To identify inhibitors of USP2a a cell-free qHTS assay was employed. Confirmed qHTS active compounds were tested in orthogonal USP2 assays utilizing a di-ubiquitin substrate labeled with a quencher on one ubiquitin and a fluorescent compound on the other, i.e. the substrate has internally quenched fluorescence or IQF (Lifesensors). In the presence of active USP2, the diubiquitin (DiUb) is cleaved and the fluorescence at 598 nm increases. This assay is run in kinetic mode. Upon inhibition of USP2, the fluorescence signal from cleaved substrate increases less over time than in the absence of an inhibitor. This assay was also used during SAR. The buffer consisted of 20 mM Tris pH 8, 2 mM beta-mercaptoethanol and 0.05% Chaps, and the assay was run in black solid-bottom Greiner plates. NIH Molecular Libraries Probe Centers Network [MLPCN] NIH Chemical Genomics Center [NCGC] MLSCN Grant: MH079852 PI Name: Benjamin Nicholson, Progenra Inc, Malvern, PA\n3 uL of 5 nM USP2 (or no enzyme) was dispensed in assay buffer was dispensed into a 1536-well plate and then compounds were added through pinning. 1 uL of 100 nM DiUb K48-4IQF subtsrate was added before fluoresence on the ViewLux in kinetic moder (Ex 525/Em 598).", "values": [
      {"smiles": "Cc1ccc(S(=O)(=O)Nc2cnccc2C(=O)Nc2cccc3ccccc23)cc1", "Potency": "7.69 µM (active)"},
      {"smiles": "Cc1ccc(C(=O)Nc2ccc(S(=O)(=O)Nc3nccs3)cc2)cc1C", "Potency": "24.3 µM (active)"},
      {"smiles": "O=C(Nc1nc(-c2ccccc2)cs1)c1ccncc1NS(=O)(=O)c1ccc(-c2ccccc2)cc1", "Potency": "1.53 µM (active)"},
      {"smiles": "O=C(Nc1nc(-c2ccccc2)cs1)c1ccncc1NS(=O)(=O)c1ccc(F)cc1", "Potency": "3.06 µM (active)"},
      {"smiles": "Cc1ccc(-c2cc(C(=O)Nc3ccncc3)c3ccccc3n2)cc1C", "Potency": "13.7 µM (active)"},
      {"smiles": "Cc1ccc(-c2cc(C(=O)Nc3ccc(S(=O)(=O)Nc4ccncc4)cc3)c3ccccc3n2)cc1C", "Potency": "9.68 µM (active)"},
      {"smiles": "Cc1ccc(-c2cc(C(=O)Nc3ccc([N+](=O)[O-])cc3)c3ccccc3n2)cc1C", "Potency": "13.7 µM (active)"},
      {"smiles": "Cc1ccc(-c2cc(C(=O)Nc3ccc4[nH]ccc4c3)c3ccccc3n2)cc1C", "Potency": "8.63 µM (active)"},
      {"smiles": "O=S(=O)(Nc1nccs1)c1ccc(Nc2nc(-c3ccc(Cl)c(Cl)c3)cs2)cc1", "Potency": "27.3 µM (active)"},
      {"smiles": "Cc1ccc(-c2cc(C(=O)Nc3ccc(S(N)(=O)=O)cc3)c3cccc(C)c3n2)cc1C", "Potency": "17.2 µM (active) and 6.85 µM (active)"},
      {"smiles": "Cc1ccc(S(=O)(=O)Nc2cnccc2C(=O)Nc2nc(-c3ccccc3)cs2)cc1", "Potency": "2.17 µM (active) and 1.72 µM (active)"},
      {"smiles": "Cc1ccc(S(=O)(=O)Nc2cc([N+](=O)[O-])ccc2C(=O)Nc2nc(-c3ccccc3)cs2)cc1", "Potency": "0.968 µM (active)"},
      {"smiles": "Cc1cccc(S(=O)(=O)Nc2cnccc2C(=O)Nc2nc(-c3ccccc3)cs2)c1", "Potency": "2.73 µM (active)"},
      {"smiles": "Cc1ccc(S(=O)(=O)Nc2ccc(OC(F)(F)F)cc2C(=O)Nc2nc(-c3ccccc3)cs2)cc1", "Potency": "2.43 µM (active)"},
      {"smiles": "COc1ccc(C(=O)Nc2nc(-c3ccccc3)cs2)c(NS(=O)(=O)c2ccc(C)cc2)c1", "Potency": "1.37 µM (active)"},
      {"smiles": "O=C(Nc1nc(-c2ccccc2)cs1)c1ccncc1NS(=O)(=O)c1ccc2c(c1)CCC2", "Potency": "1.93 µM (active)"},
      {"smiles": "Cc1ccc(-c2cc(C(=O)Nc3cccc(S(=O)(=O)Nc4nccs4)c3)c3ccccc3n2)cc1C", "Potency": "3.06 µM (active)"},
      {"smiles": "CC(=O)Nc1ncc(S(=O)(=O)Nc2cnccc2C(=O)Nc2nc(-c3ccccc3)cs2)s1", "Potency": "10.9 µM (active)"},
      {"smiles": "Cc1ccc(-c2cc(C(=O)Nc3ccc4ccccc4c3)c3ccccc3n2)cc1C", "Potency": "19.3 µM (active)"},
      {"smiles": "Cc1ccc(-c2cc(C(=O)Nc3ccc(C#N)cc3)c3ccccc3n2)cc1C", "Potency": "12.2 µM (active)"},
      {"smiles": "N#Cc1ccccc1S(=O)(=O)Nc1cnccc1C(=O)Nc1nc(-c2ccccc2)cs1", "Potency": "7.69 µM (active)"},
      {"smiles": "Cc1ccc(S(=O)(=O)Nc2cnccc2C(=O)Nc2nc(-c3ccccc3F)cs2)cc1", "Potency": "2.17 µM (active)"},
      {"smiles": "O=C(Nc1nc(-c2ccc(F)cc2)cs1)c1ccncc1NS(=O)(=O)c1ccccc1Cl", "Potency": "3.06 µM (active)"},
      {"smiles": "CCCCC1CCC(C(=O)Nc2ccc(S(=O)(=O)Nc3cc(C)on3)cc2)CC1", "note": "(stereo not given)", "Potency": "12.2 µM (active)"},
      {"smiles": "Cc1ccc(S(=O)(=O)Nc2cnccc2C(=O)Nc2nc(-c3cccnc3)cs2)cc1", "Potency": "13.7 µM (active)"},
      {"smiles": "Cc1ccc(-c2cc(C(=O)Nc3cccnc3)c3ccccc3n2)cc1C", "Potency": "19.3 µM (active)"},
      {"smiles": "CCCc1ccc(C(=O)Nc2ccc(S(=O)(=O)Nc3nccs3)cc2)cc1", "Potency": "21.7 µM (active)"},
      {"smiles": "Nc1ccc(S(=O)(=O)Nc2cnccc2C(=O)Nc2nc(-c3ccccc3)cs2)cc1", "Potency": "17.2 µM (active)"},
      {"smiles": "COc1cccc(-c2csc(NC(=O)c3ccncc3NS(=O)(=O)c3ccc(C)cc3)n2)c1", "Potency": "1.72 µM (active)"},
      {"smiles": "O=C(C[C@H]1CC[C@@H](C(=O)Nc2ccc(S(=O)(=O)Nc3nccs3)cc2)C1)c1ccccc1", "Potency": "19.3 µM (active)"},
      {"smiles": "Nc1cccc(S(=O)(=O)Nc2cnccc2C(=O)Nc2nc(-c3ccccc3)cs2)c1", "Potency": "13.7 µM (active)"},
      {"smiles": "N#Cc1ccc(S(=O)(=O)Nc2cnccc2C(=O)Nc2nc(-c3ccccc3)cs2)cc1", "Potency": "2.43 µM (active)"},
      {"smiles": "Cc1ccc(-c2csc(Nc3ccc(S(=O)(=O)Nc4nccs4)cc3)n2)cc1C", "Potency": "4.32 µM (active)"},
      {"smiles": "CC(C)(C)NC(=O)N1CCC(C(=O)Nc2ccc([S+](=O)([O-])Nc3nccs3)cc2)CC1", "Potency": "inactive"},
      {"smiles": "CCc1ccc(S(=O)(=O)Nc2cnccc2C(=O)Nc2nc(-c3ccccc3)cs2)cc1", "Potency": "1.72 µM (active)"},
      {"smiles": "Cc1ccc(S(=O)(=O)Nc2cnccc2C(=O)Nc2nc(-c3ccco3)cs2)cc1", "Potency": "4.32 µM (active)"},
      {"smiles": "Cc1ccc(S(=O)(=O)Nc2cnccc2C(=O)Nc2nc(-c3ccc4c(c3)CCCC4)cs2)cc1", "Potency": "2.17 µM (active)"},
      {"smiles": "O=C(Nc1nc(-c2ccccc2)cs1)c1ccncc1NS(=O)(=O)c1ccc(Cl)cc1", "Potency": "1.53 µM (active)"},
      {"smiles": "Cc1ccc(S(=O)(=O)Nc2cnccc2C(=O)Nc2nc(-c3cccc(F)c3)cs2)cc1", "Potency": "1.37 µM (active)"},
      {"smiles": "Cc1ccc(-c2csc(NC(=O)c3ccncc3NS(=O)(=O)c3ccc(C)cc3)n2)cc1", "Potency": "1.22 µM (active)"}
    ]}
  ]
}
